# The whole screen tested about 400,000 compounds, of which about 5,500 (1.4%) were called active. Inconclusive results (about 9%) are left out. Calls follow the shape of the dose curve; as a rule, active = well fitted cell-killing curve with a large enough effect; inconclusive = small, poorly fitted or top-dose-only effect, or effect the other way; inactive = flat fitted curve, though single readings scatter. What follows is part of a selection rich in actives, with near analogues and random picks from the rest.
# Assay: qHTS assay for MDR1-selective chemotherapeutics: Primary screen using the parental adenocarcinoma cell KB-3-1; also: nearly all actives have a fitted effect of over 60% in size
# Conditions: KB-3-1 viability, CellTiter-Glo ATP luminescence, 72 h; series mostly up to 46.1 µM; activity change, negative = cytotoxic: at the top concentration
# Method in brief: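 Parental KB-3-1 viability, qHTS format: 72 h compound exposure, 37 °C; CellTiter-Glo; media-only wells and DMSO plates as controls; concentration-effect fits on corrected data.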
# % is scaled to controls: 0 for no effect and ±100 for the full control effect; potency is read from the fitted curve at half-maximal effect.
Structure (SMILES),Potency,"activity change, negative = cytotoxic"
COc1ccccc1N1CCN(C(=O)C2CCN(S(=O)(=O)c3c(C)noc3/C=C/c3ccc(C)cc3)CC2)CC1,–,-0.427% (inactive)
Cc1c(Cl)cccc1-c1ccc(CNCCCSc2nnnn2C)o1,–,-9.56% (inactive)
CCOCCCNC(=O)c1cn(CC)c2ccc(S(=O)(=O)N3CCc4ccccc4C3)cc2c1=O,–,-12.4% (inactive)
CCCn1nc(C(=O)Nc2ccc3nc(C)sc3c2)c2ccccc2c1=O,–,-0.715% (inactive)
NC(=O)Nc1ccc(C(=O)OCC(=O)NC2CCCc3ccccc32)cc1 (centres undefined),–,3.73% (inactive)
NS(=O)(=O)c1ccc(NC(=O)COc2ccc(S(=O)(=O)NC3CCCCC3)cc2)cc1,–,0.732% (inactive)
CCOC(=O)c1cccc(NC(=O)CCOc2ccccc2)c1,–,-5.85% (inactive)
Cc1cccc(N2CCN(C(=O)c3ccc(Nc4nc5ccccc5n5nnnc45)cc3)CC2)c1C,–,10.5% (inactive)
COc1cccc(-c2nc(S(=O)(=O)c3ccc(C)cc3)c(NCc3ccccc3)o2)c1,–,-8.2% (inactive)
Cc1ccc(Cl)cc1NC(=O)C(C)n1nnc2sc(-c3ccccc3)cc2c1=O (centres undefined),–,-2.42% (inactive)
Brc1nc2ncnc(NCc3ccco3)c2[nH]1,–,-9.05% (inactive)
COc1ccc(C2CC(=O)N(Cc3ccccc3C)c3c2c(C)nn3-c2nc(C)cc(C)n2)c(OC)c1 (centres undefined),–,3.03% (inactive)
CCOc1ccccc1CNC(=O)C1CCCN(S(=O)(=O)c2ccc3c(ccn3C)c2)C1 (centres undefined),–,-11.1% (inactive)
CCn1c(=O)c2ccccc2n(CC(=O)N2CCCc3ccccc32)c1=O,–,-0.819% (inactive)
Cc1c(CN2CCC(CO)(CCOc3ccccc3)CC2)[nH]c2ccc(Cl)cc12,14.6 µM (active),–
Cc1cc(C)cc(NC(=O)CCS(=O)(=O)c2cc3c4c(c2)CCN4C(=O)CC3)c1,–,-8.73% (inactive)
COc1ccc(NC(=O)c2ccc3nc(C(C)C)oc3c2)cc1OC,–,-2.26% (inactive)
COc1ccc(C2C(C#N)=C(/N=C/N3CCOCC3)OC3=C2C(=O)CC(C)(C)C3)cc1OC (centres undefined),–,7.96% (inactive)
Cn1nc(-c2ccccc2)c(CSc2cccc(Cl)c2)c1Cl,23.1 µM (active),–
N#CCSc1nc(-c2ccccc2)nc2ccc(F)cc12,–,-4.14% (inactive)
Cc1nn(-c2ccccc2)c(Cl)c1/C=N/NC(=O)c1nn(C)cc1[N+](=O)[O-],18.4 µM (active),–
O=C(NCCC1CCCCN1S(=O)(=O)c1ccc(F)cc1)C(=O)NC1CC1 (centres undefined),–,9.7% (inactive)
COc1ccc(CN2CCc3nc(Nc4ccccc4)ncc3C2)c(OC)c1OC,–,-1.65% (inactive)
CCCCCn1c(=O)[nH]c2cc(C(=O)Nc3ccc(F)cc3)ccc2c1=O,–,-2.16% (inactive)
Cc1ccc(Cl)cc1NC(=O)CCS(=O)(=O)c1ccc(Br)s1,–,10.5% (inactive)

Structure (SMILES),Potency,"activity change, negative = cytotoxic"
Cc1ccc(C(=O)N2c3ncnn3C3(CCCCC3)[C@@H]3CCCC[C@@H]32)cc1,–,-1.33% (inactive)
O=C(NCCC1=CCCCC1)c1ccc2c(c1)N(Cc1ccccc1F)C(=O)c1ccccc1S2(=O)=O,–,4.55% (inactive)
CN(Cc1ccccc1)S(=O)(=O)c1ccc(F)c(C(=O)Nc2cccc(Cl)c2Cl)c1,–,6.97% (inactive)
CS(=O)c1ccc(/C=C2\C=Cc3ccccc32)cc1 (centres undefined),–,32.2% (inactive)
CCOc1ccc(NC(=O)Cn2cc(C(=O)c3ccc(C)cc3)c(=O)c3cc4c(cc32)OCCO4)cc1,–,-2.29% (inactive)
Cc1ccc(F)cc1NC(=O)CCSc1nc(-c2ccco2)cc(C(F)(F)F)n1,–,20% (inactive)
COc1ccc(S(=O)(=O)Nc2ccc3oc(C)c(C(C)=O)c3c2)cc1,3.26 µM (active),–
CCc1cnc2c(c1SCC(=O)c1ccccc1)c(=O)n(C)c(=O)n2C,–,9.68% (inactive)
Cc1cc(=O)oc2cc(OC(C)C(=O)NCCc3ccc(S(N)(=O)=O)cc3)ccc12 (centres undefined),–,9.37% (inactive)
O=C(Nc1ccc(OC(F)(F)F)cc1)c1cc2c(=O)n3ccccc3nc2s1,–,7% (inactive)
Cn1nc(C(F)(F)F)c(C(=O)Nc2cccc(C(F)(F)F)c2)c1SCc1ccc(Cl)cc1,16.4 µM (active),–
CC1CCN(C(=O)c2cccc(S(=O)(=O)N3CCCc4ccccc43)c2)CC1,–,-18.9% (inactive)
N#Cc1ccc(C(=O)Nc2nc(-c3cccs3)c(C(=O)C(F)(F)F)s2)cc1,5.8 µM (active),–
COc1cc(NS(=O)(=O)c2ccc3ccccc3c2)c2ncccc2c1,6.51 µM (active),–
CCOc1ccc(C(=O)c2cn(Cc3ccccc3OC)c3ccc(F)cc3c2=O)cc1,–,22.1% (inactive)
Cc1cc(NC(=O)CSc2nc3c(cc2C#N)CCCCC3)no1,5.8 µM (active),–
O=C(c1ccc(C(F)(F)F)cc1)N1CCC(=O)N([C@H](COCc2ccccc2)Cc2ccccc2)CC1,inactive,–
COc1ccc(Cl)cc1NC(=O)C1CC(=O)N(c2ccc(F)cc2)C1 (centres undefined),–,0.372% (inactive)
CCc1ccccc1NC(=O)Cc1ccc(NC(=O)N2CCCCc3ccccc32)cc1,–,0% (inactive)
Cc1nnc(NC(=O)CSc2nccn2-c2cccc(C)c2C)s1,3.66 µM (active),–
COc1cc(Cl)ccc1Nc1ncc(C(=O)N2CCN(c3ccccc3OC)CC2)c2ccccc12,–,-1.69% (inactive)
O=C(Nc1ccccc1Cl)c1ccccc1S(=O)(=O)c1ccccc1[N+](=O)[O-],–,7.37% (inactive)
O=[N+]([O-])c1c(NCCO)cc(Sc2nc3ccccc3s2)c2nonc12,–,-1.45% (inactive)
NC(=O)Nc1ccc(/C=C/c2ccnc3ccccc23)cc1,–,-7.08% (inactive)
